Data on 38 compounds can be found in PubChem BioAssay (EPA / NIEHS).

Several values for one entry are separate records, joined by “and”; a condition that tells them apart may be missing. Identical values can stand only once. More than one record can exist for a structure, and the calls need not agree. Activity calls are given as the source filed them. The calls were made as follows: active = hit-call score of the fitted dose curve at least 0.9, where 1 is the maximum; inconclusive = response in the unintended direction; inactive = score below 0.9.

The assay can be described thus: Tanguay_ZF_120hpf_MORT_legacy: (Legacy) Oregon State University Tanguay Lab 120 Hour Post-fertilization zebrafish Assay for Mortality (AID 2283633). How it is done:
Tanguay_ZF_120hpf_legacy is a whole embryo, multiplexed endpoint assay using zebrafish larvae exposed for 120 hours post fertilization on a 96-well plate.Tanguay_ZF_120hpf_MORT_legacy is one of one assay component(s) measured or calculated from the Tanguay_ZF_120hpf_legacy assay. It is designed to make measurements of embryonic mortality as detected with brightfield microscopy of developing zebrafish embryos.Data from the assay component Tanguay_ZF_120hpf_MORT_legacy was analyzed into 1 assay endpoints. This assay endpoint, Tanguay_ZF_120hpf_MORT_legacy, was analyzed in the positive analysis fitting direction relative to DMSO as the negative control and baseline of activity. Using a type of viability reporter, gain-of-signal activity can be used to understand changes in developmentals as they relate to the whole embryo. To generalize the intended target to other relatable targets, this assay endpoint is annotated to the embryonic mortality intended target family, where the subfamily is embryonic mortality.
Zebrafish husbandry: Tropical 5D wild-type adult zebrafish were housed in at an approximate density of 1000 per 100 gallon tank at the Sinnhuber Aquatic Research Laboratory, Oregon State University, Corvallis, OR. Each tank was kept at standard laboratory conditions of 28C on a 14-h light/10-h dark photoperiod in fish water consisting of reverse osmosis water supplemented with a commercially available salt (Instant Ocean). Spawning funnels were placed into the tanks the night prior, and embryos were collected and staged. To increase bioavailability, the chorion was enzymatically removed using pronase (63.6mg/ml, >/= 3.5U/mg, Sigma-Aldrich: P5147) at 4 hours post fertilization (hpf) using a custom automated dechorionator.Chemical exposures: Six hpf dechorionated embryos were placed 1 embryo per well in a 96-well plate prefilled with 90 ul of EM using automated embryo placement systems (AEPS). Ten microliters of each row of dilution plate 2 was added to 2 exposure plates. The final DMSO concentration used was 0.64% (vol/vol). Thirty-two embryos were also exposed to 5uM trimethyltin chloride (positive control). Plates were sealed to prevent evaporation and foil covered to reduce light exposure and kept in a 28C incubator. Embryos were statically exposed until 120 hpf. At 24 hpf, embryos were assessed for photomotor response using a custom photomotor response analysis tool (PRAT) and for developmental toxicity endpoints (MO24: mortality at 24 hpf, DP: developmental progression, SM: spontaneous movement, and NC: notochord distortion). At 120 hpf, locomotor activity was measured using Viewpoint Zebralab and assessed for 18 endpoints. Zebrafish acquisition and analysis program (ZAAP), a custom program designed to inventory, acquire, and manage zebrafish data, was used to collect developmental endpoints as either present or absent (i.e., binary responses were recorded). If mortality occurred for an embryo (at either 24 or 120 hpf), the non-mortality endpoints were not measured.
Consider `CCC(C)(NC(=O)c1cc(Cl)c(C)c(Cl)c1)C(=O)CCl` (stereo not given), for which the compound was called inactive. With `O=S(=O)(O)C(F)(F)C(F)(F)C(F)(F)C(F)(F)C(F)(F)C(F)(F)C(F)(F)C(F)(F)F`, the call was inactive; the half-maximal activity concentration (AC50) (as a rule, the concentration giving half of the maximal activity seen) is 426 nM (active) and 4.73 µM (active) and 20.8 µM (active). Take `CCOCN(C(=O)CCl)c1c(C)cccc1CC`: the compound was called inactive. On the same count and under the same terms, with `COP(=S)(OC)Oc1ccc(SC)c(C)c1` the entry was “inactive”. For `N#Cc1c(Cl)c(Cl)c(Cl)c(C#N)c1Cl`, the concentration at half-maximal activity (AC50) was 24.8 µM (active). For the compound `CCCN(CCOc1c(Cl)cc(Cl)cc1Cl)C(=O)n1ccnc1`, the result was inactive. In the case of `CCCN(CCC)c1c([N+](=O)[O-])cc(C(F)(F)F)cc1[N+](=O)[O-]`, the result was inactive.

For `Oc1ccc(Cl)cc1Cc1ccccc1`, the half-maximal activity concentration (AC50) was 10.8 µM (active) and 6.48 µM (active) and 36 µM (active). With `CC(C)(C)C(O)/C(=C\c1ccc(Cl)cc1Cl)n1cncn1` (stereo not given), the result was inactive.

On to `O=C(Nc1ccccc1)Nc1cnns1`, for which the compound was called inactive. With `O=[N+]([O-])/N=C1\NCCN1Cc1ccc(Cl)nc1`, the outcome was inactive.

`CC(C)(C)C(O)C(Oc1ccc(Cl)cc1)n1cncn1` (stereo not given): the result was inactive. For the compound `O=C1c2ccccc2C(=O)N1SC(Cl)(Cl)Cl`, the compound was classed as inactive. `CC1(c2ccc(Oc3ccccc3)cc2)OC(=O)N(Nc2ccccc2)C1=O` (stereo not given): the compound was classed as inactive. The same measure, in the same setting: the same measure for `O=S1OCC2C(CO1)C1(Cl)C(Cl)=C(Cl)C2(Cl)C1(Cl)Cl` (stereo not given): “inactive”; for `CN1CSC(=S)N(C)C1`: “inactive”; for `OCCOc1ccccc1`: “inactive”. On the same count and under the same terms, with `CNC(=O)Oc1cccc(N=CN(C)C)c1` the entry was “inactive”.

`CCN(CC)C(=O)SCc1ccc(Cl)cc1`: the outcome was inactive.

`O=C(NC(=O)c1c(F)cccc1F)Nc1ccc(OC(F)(F)C(F)OC(F)(F)F)c(Cl)c1` (stereo not given): the call was inactive. On the same count and under the same terms, with `N#CN` the entry was “inactive”. As to `Oc1cc(Cl)ccc1Oc1ccc(Cl)cc1Cl`, the call was inactive and the AC50 is 26.5 µM (active).

On to `CCC(C)(C)C(=O)OC1=C(c2ccc(Cl)cc2Cl)C(=O)OC12CCCCC2`, for which the compound was classed as inactive. Take `C[C@H]1[C@H](c2ccc(Cl)cc2)SC(=O)N1C(=O)NC1CCCCC1`: the compound was classed as inactive. In the case of `CCC(C)Nc1c([N+](=O)[O-])cc(C(C)(C)C)cc1[N+](=O)[O-]` (stereo not given), the outcome was inactive. Consider `CNC(=O)Oc1ccccc1OC(C)C`, for which the outcome was inactive. Regarding `Cc1[nH]c(=O)n(C(C)(C)C)c(=O)c1Cl`, the call was inactive. Regarding `CCOC1Oc2ccc(OS(C)(=O)=O)cc2C1(C)C` (stereo not given), the result was inactive. `CC[C@H](C)[C@H]1O[C@]2(C=C[C@@H]1C)C[C@@H]1C[C@@H](C/C=C(\C)[C@@H](O[C@H]3C[C@H](OC)[C@@H](O[C@H]4C[C@H](OC)[C@@H](O)[C@H](C)O4)[C@H](C)O3)[C@@H](C)/C=C/C=C3\CO[C@@H]4[C@H](O)C(C)=C[C@@H](C(=O)O1)[C@]34O)O2` (tested in a mixture with another compound): the AC50 was 13.9 µM (active).

Regarding `C#CCN1C(=O)COc2cc(F)c(N3C(=O)C4=C(CCCC4)C3=O)cc21`, the outcome was inactive.

As for `CC(C)OC(=O)Nc1cccc(Cl)c1`, the outcome was inactive. As for `CC(C)N(C(=O)COc1nnc(C(F)(F)F)s1)c1ccc(F)cc1`, the compound was classed as inactive. Consider `COc1nn(CSP(=S)(OC)OC)c(=O)s1`, for which the outcome was inactive. Same read-out and setting: with `O=C(O)COc1ccc(Cl)cc1Cl` the entry was “inactive”. `Clc1ccccc1-c1nnc(-c2ccccc2Cl)nn1`: the call was inactive. For the compound `CCc1ccc(C(=O)NN(C(=O)c2cc(C)cc(C)c2)C(C)(C)C)cc1`, the compound was called inactive. On to `CC1(C)C(C=C(Cl)Cl)C1C(=O)OC(C#N)c1ccc(F)c(Oc2ccccc2)c1` (stereo not given), for which the outcome was inactive. Consider `COP(=O)(OC)OC=C(Cl)Cl`, for which the call was inactive.
